From ChEMBL document CHEMBL4513146, “CO-ADD screening of Karazin Kharkiv National University (Ukraine) compounds” come the findings set out here.

Potency and affinity values are given separately.

One assay concerns Staphylococcus aureus. Particulars: Concentration 32 ug.mL-1;; ASSAY_TEST Inhibition of Bacterial Growth; detection method Absorption (OD600); MEDIA CAMHB; plate type 384well; NBS; CORNING #3640; time 18 hr.
Take `CCc1cccc(NC(=O)Cn2c(=O)c3nnc(C(C)C)n3c3ccccc32)c1`: the Inhibition (in general, the drop in the measured response relative to a control, in per cent) was found to be 12.07%.
Same read-out and setting: the value for `CCc1ccc(N(Cc2cccc(OC)c2)S(=O)(=O)c2cccn3cnnc23)cc1` was 17.37%; that for `O=S(=O)(c1cccn2cnnc12)N(Cc1ccc(F)cc1)c1ccc(F)cc1` was 8.29%; that for `Cn1c(=O)c2ccc(C(=O)NC3CCCC3)cc2n2c(SCC(=O)Nc3cc(F)ccc3F)nnc12` was 8.34%.
Take `COc1cccc(Oc2nccn3c(=O)n(CC(=O)Nc4ccc(OC)c(OC)c4)nc23)c1`: the Inhibition is given as 15.47%.
With `O=C(Cn1nc2c3cc(-c4ccc(F)cc4)nn3ccn2c1=O)NCc1ccccc1Cl`, the Inhibition is recorded as 7.18%.
For `COc1cccc(-n2ccn3c(SCC(=O)c4cccc(Cl)c4)nnc3c2=O)c1`, the Inhibition is reported as -1.54%.
Turning to `CCN(C(=O)Cn1nc2cc(C)nc(Nc3ccc(C)c(F)c3)n2c1=O)c1ccccc1`, the Inhibition was 15.67%.
Take `Cc1ccc(-c2ccc3nn(CC(=O)Nc4ccc(Br)cc4)c(=O)n3n2)cc1C`: the Inhibition amounted to 15.41%.
Take `CCCN(C)c1nccn2c(=O)n(CC(=O)Nc3ccc(Br)cc3)nc12`: the Inhibition turned out to be 8.04%.
As for `COc1ccccc1N1CCN(C(=O)CSc2nc3ccccc3n3cnnc23)CC1`, the Inhibition was 11.06%.
The same measure, in the same setting: the value for `CCOC(=O)c1ccccc1NC(=O)Cn1nc2c3sc(N4CCCC4)nc3ncn2c1=O` was 11.36%; that for `C=Cc1ccc(CSc2nnc3c(=O)n(-c4ccc(F)cc4)ccn23)cc1` was 18.57%.
Turning to `Cc1oc(-c2cccc(Cl)c2)nc1CSc1nc2ccccc2n2c(C(C)C)nnc12`, the Inhibition turned out to be 3.52%.
The same measure, in the same setting: the same measure for `CCCN(C)c1nccn2c(=O)n(CC(=O)Nc3cccc(Cl)c3F)nc12`: 4.66%.
For `COc1ccccc1-n1ccn2c(SCC(=O)Nc3ccc4c(c3)OCCO4)nnc2c1=O`, the Inhibition stood at 18.21%.
With `Cc1ccc(Sc2nccn3c(=O)n(CC(=O)Nc4ccc(Br)cc4)nc23)c(C)c1`, the Inhibition is -1.98%.
As to `O=C(Cn1nc2c(=O)n(-c3ccc(Br)cc3)ccn2c1=O)Nc1cc(F)ccc1F`, the Inhibition was determined as 4.89%.
With `COc1cc(OC)c(NC(=O)Cn2nc3c(SC4CCCCC4)nccn3c2=O)cc1Cl`, the Inhibition was 7.52%.
In the case of `CCOc1ccccc1NC(=O)Cn1nc2c3cc(-c4ccc(Cl)cc4)nn3ccn2c1=O`, the Inhibition came to 6.48%.
On the same count and under the same terms, the value for `COc1ccc(N2CCN(C(=O)Cn3nc4ccc(-c5ccc(Cl)cc5)nn4c3=O)CC2)cc1` was 9.33%; that for `COc1ccccc1-n1ccn2c(SCc3cccc(Cl)c3)nnc2c1=O` was -2.16%.
Still for that read-out and setting: the same measure for `COc1cccc(NC(=O)Cn2nc3c(Oc4ccccc4)nccn3c2=O)c1`: 0.03%; for `Cc1ccc(NC(=O)c2ccc3nnc(SCC(=O)Nc4ccc(F)cc4)n3c2)cc1`: 14.37%; for `CCc1ccc(NC(=O)Cn2nc3c(Sc4ccccc4)nccn3c2=O)cc1`: 6.66%.
For `CC(C)Cn1c(=O)c2ccc(C(=O)NC3CCCCC3)cc2n2c(=O)n(CC#N)nc12`, the Inhibition came to 8.84%.
As to `COc1cccc(-n2ccn3c(SCC(=O)N4CCN(c5ccc(F)cc5)CC4)nnc3c2=O)c1`, the Inhibition amounted to 6.4%.
On the same count and under the same terms, the same measure for `Cc1ccc(C(=O)CSc2nnc3c(=O)n(-c4ccc(F)cc4)ccn23)c(C)c1`: 7.85%; for `Cc1ccc(-c2ccc3nnc(CCC(=O)N4CCN(C(=O)c5ccco5)CC4)n3n2)cc1C`: 7.73%; for `COc1ccc(-c2cc3c4nn(CC(=O)Nc5ccc(C)cc5C)c(=O)n4ccn3n2)cc1`: 1.83%.
Still for that read-out and setting: the same measure for `Cc1nnc2c(=O)n(CC(=O)Nc3ccc(Cl)cc3F)c3ccccc3n12`: 7.03%; for `Cc1ccc(-c2cc3c4nnc(CCC(=O)NCc5ccc(F)c(Cl)c5)n4ccn3n2)cc1C`: 9.12%.
For the compound `CC(C)(C)S(=O)(=O)c1ccc2nn(CC(=O)Nc3ccc4c(c3)OCO4)c(=O)n2n1`, the Inhibition came out at 14.6%.
Regarding `COc1ccc(NC(=O)Cn2c(=O)c3nnc(C(C)C)n3c3ccccc32)cc1`, the Inhibition is listed as 4.5%.
The same measure, in the same setting: the same measure for `CCC(C)NC(=O)Cn1nc2ccc(SCc3ccc(Cl)cc3)nn2c1=O` (stereo not drawn): 7.31%.
With `Cc1ccc(NC(=O)c2ccc3nnc(SCC(=O)Nc4ccc(Br)cc4)n3c2)cc1`, the Inhibition is -2.55%.
The same measure, in the same setting: the value for `Cc1cc2nn(CC(=O)Nc3cc(F)ccc3F)c(=O)n2c(Nc2ccc(F)c(C)c2)n1` was -14.31%; that for `CC(C)c1ccc(N(Cc2cc(F)cc(F)c2)S(=O)(=O)c2cccn3cnnc23)cc1` was 8.68%.
With `Cc1c(Cl)cccc1-n1ccn2c(=O)n(Cc3cccc(F)c3)nc2c1=O`, the Inhibition is 9.54%.

A further assay has as its system Escherichia coli. Particulars: Concentration 32 ug.mL-1;; ASSAY_TEST Inhibition of Bacterial Growth; detection method Absorption (OD600); MEDIA CAMHB; plate type 384well; NBS; CORNING #3640; time 18 hr.
As to `CCc1cccc(NC(=O)Cn2c(=O)c3nnc(C(C)C)n3c3ccccc32)c1`, the Inhibition worked out at 8.67%.
On to `CCc1ccc(N(Cc2cccc(OC)c2)S(=O)(=O)c2cccn3cnnc23)cc1`, for which the Inhibition was 2.31%.
As to `O=S(=O)(c1cccn2cnnc12)N(Cc1ccc(F)cc1)c1ccc(F)cc1`, the Inhibition is recorded as -3.31%.
As to `Cn1c(=O)c2ccc(C(=O)NC3CCCC3)cc2n2c(SCC(=O)Nc3cc(F)ccc3F)nnc12`, the Inhibition was -3.62%.
As for `COc1cccc(Oc2nccn3c(=O)n(CC(=O)Nc4ccc(OC)c(OC)c4)nc23)c1`, the Inhibition is listed as -2.07%.
The same measure, in the same setting: the same measure for `O=C(Cn1nc2c3cc(-c4ccc(F)cc4)nn3ccn2c1=O)NCc1ccccc1Cl`: -0.1%; for `COc1cccc(-n2ccn3c(SCC(=O)c4cccc(Cl)c4)nnc3c2=O)c1`: 0.66%.
For `CCN(C(=O)Cn1nc2cc(C)nc(Nc3ccc(C)c(F)c3)n2c1=O)c1ccccc1`, the Inhibition is -1.02%.
Regarding `Cc1ccc(-c2ccc3nn(CC(=O)Nc4ccc(Br)cc4)c(=O)n3n2)cc1C`, the Inhibition is on record as -2.09%.
On to `CCCN(C)c1nccn2c(=O)n(CC(=O)Nc3ccc(Br)cc3)nc12`, for which the Inhibition was -5.88%.
For the compound `COc1ccccc1N1CCN(C(=O)CSc2nc3ccccc3n3cnnc23)CC1`, the Inhibition is 4.69%.
The same measure, in the same setting: the same measure for `CCOC(=O)c1ccccc1NC(=O)Cn1nc2c3sc(N4CCCC4)nc3ncn2c1=O`: -3.52%; for `C=Cc1ccc(CSc2nnc3c(=O)n(-c4ccc(F)cc4)ccn23)cc1`: -2.33%; for `Cc1oc(-c2cccc(Cl)c2)nc1CSc1nc2ccccc2n2c(C(C)C)nnc12`: -2.96%.
As to `CCCN(C)c1nccn2c(=O)n(CC(=O)Nc3cccc(Cl)c3F)nc12`, the Inhibition is 0.13%.
As for `COc1ccccc1-n1ccn2c(SCC(=O)Nc3ccc4c(c3)OCCO4)nnc2c1=O`, the Inhibition was -1.11%.
With `Cc1ccc(Sc2nccn3c(=O)n(CC(=O)Nc4ccc(Br)cc4)nc23)c(C)c1`, the Inhibition is reported as -4.39%.
In the case of `O=C(Cn1nc2c(=O)n(-c3ccc(Br)cc3)ccn2c1=O)Nc1cc(F)ccc1F`, the Inhibition was determined as 0.34%.
In the case of `COc1cc(OC)c(NC(=O)Cn2nc3c(SC4CCCCC4)nccn3c2=O)cc1Cl`, the Inhibition is recorded as -4.1%.
As to `CCOc1ccccc1NC(=O)Cn1nc2c3cc(-c4ccc(Cl)cc4)nn3ccn2c1=O`, the Inhibition is given as 1.3%.
Turning to `COc1ccc(N2CCN(C(=O)Cn3nc4ccc(-c5ccc(Cl)cc5)nn4c3=O)CC2)cc1`, the Inhibition is on record as -1.38%.
For `COc1ccccc1-n1ccn2c(SCc3cccc(Cl)c3)nnc2c1=O`, the Inhibition is given as -0.92%.
Consider `COc1cccc(NC(=O)Cn2nc3c(Oc4ccccc4)nccn3c2=O)c1`, for which the Inhibition was -5.32%.
As for `Cc1ccc(NC(=O)c2ccc3nnc(SCC(=O)Nc4ccc(F)cc4)n3c2)cc1`, the Inhibition is recorded as 5.45%.
In the case of `CCc1ccc(NC(=O)Cn2nc3c(Sc4ccccc4)nccn3c2=O)cc1`, the Inhibition is listed as -4.33%.
In the case of `CC(C)Cn1c(=O)c2ccc(C(=O)NC3CCCCC3)cc2n2c(=O)n(CC#N)nc12`, the Inhibition is reported as -0.16%.
Regarding `COc1cccc(-n2ccn3c(SCC(=O)N4CCN(c5ccc(F)cc5)CC4)nnc3c2=O)c1`, the Inhibition is -17.03%.
Turning to `Cc1ccc(C(=O)CSc2nnc3c(=O)n(-c4ccc(F)cc4)ccn23)c(C)c1`, the Inhibition is listed as -6%.
`Cc1ccc(-c2ccc3nnc(CCC(=O)N4CCN(C(=O)c5ccco5)CC4)n3n2)cc1C`: the Inhibition is -0.43%.
For `COc1ccc(-c2cc3c4nn(CC(=O)Nc5ccc(C)cc5C)c(=O)n4ccn3n2)cc1`, the Inhibition was 2.27%.
Turning to `Cc1nnc2c(=O)n(CC(=O)Nc3ccc(Cl)cc3F)c3ccccc3n12`, the Inhibition is -1.92%.
Consider `Cc1ccc(-c2cc3c4nnc(CCC(=O)NCc5ccc(F)c(Cl)c5)n4ccn3n2)cc1C`, for which the Inhibition is on record as -0.93%.
Turning to `CC(C)(C)S(=O)(=O)c1ccc2nn(CC(=O)Nc3ccc4c(c3)OCO4)c(=O)n2n1`, the Inhibition is 0.97%.
As to `COc1ccc(NC(=O)Cn2c(=O)c3nnc(C(C)C)n3c3ccccc32)cc1`, the Inhibition was -6.7%.
On to `CCC(C)NC(=O)Cn1nc2ccc(SCc3ccc(Cl)cc3)nn2c1=O` (stereo not drawn), for which the Inhibition is recorded as -1.43%.
As to `Cc1ccc(NC(=O)c2ccc3nnc(SCC(=O)Nc4ccc(Br)cc4)n3c2)cc1`, the Inhibition is -1.72%.
With `Cc1cc2nn(CC(=O)Nc3cc(F)ccc3F)c(=O)n2c(Nc2ccc(F)c(C)c2)n1`, the Inhibition turned out to be 0.42%.
As to `CC(C)c1ccc(N(Cc2cc(F)cc(F)c2)S(=O)(=O)c2cccn3cnnc23)cc1`, the Inhibition is on record as -1.47%.
On the same count and under the same terms, the same measure for `Cc1c(Cl)cccc1-n1ccn2c(=O)n(Cc3cccc(F)c3)nc2c1=O`: -6.71%.
